About 3,600 (1.2%) of roughly 310,000 compounds were called active. The sample holds actives, similar compounds and a random draw of the others, so the mix is not that of the screen.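 How the source made its calls: active means ratio plate-corrected score three or more library SD toward inhibition, starting fluorescence score within five deviations; inactive means the rest.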
target: Anoctamin-1 (Mus musculus) (UniProt Q8BHY3); assay: TMEM16A chloride channel inhibitors, primary screen, cell-based, HTS (AID 588511); conditions: HEK293 TMEM16A/YFP iodide influx fluorescence, ionomycin; at 10 µM;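 on normalized B-score (activity score, 25-100; higher = stronger inhibition): score derived from kinetic fluorescence span divided by baseline fluorescence per well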
Sequence (Q8BHY3 whole entry, looked up): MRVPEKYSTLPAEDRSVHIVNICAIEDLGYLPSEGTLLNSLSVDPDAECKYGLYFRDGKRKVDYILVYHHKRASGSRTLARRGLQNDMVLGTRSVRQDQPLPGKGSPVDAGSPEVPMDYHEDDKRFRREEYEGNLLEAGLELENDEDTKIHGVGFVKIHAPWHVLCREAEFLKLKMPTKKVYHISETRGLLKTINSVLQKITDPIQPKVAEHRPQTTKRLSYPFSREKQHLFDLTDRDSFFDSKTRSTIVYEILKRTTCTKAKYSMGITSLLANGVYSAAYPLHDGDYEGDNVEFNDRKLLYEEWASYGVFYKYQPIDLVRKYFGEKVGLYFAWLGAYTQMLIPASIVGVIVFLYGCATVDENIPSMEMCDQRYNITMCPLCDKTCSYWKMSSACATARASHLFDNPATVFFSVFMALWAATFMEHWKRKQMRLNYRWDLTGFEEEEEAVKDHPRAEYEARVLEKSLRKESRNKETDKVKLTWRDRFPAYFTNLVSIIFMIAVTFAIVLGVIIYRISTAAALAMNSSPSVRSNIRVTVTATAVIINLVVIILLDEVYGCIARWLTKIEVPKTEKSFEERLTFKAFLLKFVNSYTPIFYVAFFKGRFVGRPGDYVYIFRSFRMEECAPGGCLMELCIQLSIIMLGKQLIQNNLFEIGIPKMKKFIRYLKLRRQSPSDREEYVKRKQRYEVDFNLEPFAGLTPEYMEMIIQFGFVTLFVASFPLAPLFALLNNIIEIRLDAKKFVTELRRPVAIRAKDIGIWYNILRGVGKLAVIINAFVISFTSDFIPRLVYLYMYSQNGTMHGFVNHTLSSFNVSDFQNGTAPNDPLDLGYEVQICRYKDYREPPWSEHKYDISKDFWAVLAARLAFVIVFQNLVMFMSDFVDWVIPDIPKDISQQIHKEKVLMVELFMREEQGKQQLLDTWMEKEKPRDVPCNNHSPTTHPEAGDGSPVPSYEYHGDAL

SMILES	normalized B-score (activity score, 25-100; higher = stronger inhibition)
Cc1ccc(SCC(=O)Nc2ccc3c(c2)OCCO3)cc1	inactive
CCCCCCOc1ccc(OC(=O)c2cccnc2)cc1	inactive
CCc1cccc(NC(=O)COC(=O)C2CCN(c3ccc(C(F)(F)F)cn3)CC2)c1	inactive
CC1=CC2=NC(=O)/C(=C/c3coc4ccccc4c3=O)C(=N)N2O1	inactive
COc1ccc(Cl)cc1NC(=O)CN(C)C(=O)c1cc2ccccc2cc1OC	inactive
O=C(Nc1ccc(C(=O)NCc2ccccc2Cl)cc1)C1=CSCCO1	inactive
CCCOc1ccc(Cc2c(Cl)nc(SC)nc2NC)cc1	100 (active)
N#Cc1nc(COc2ccc(-c3ccccc3)cc2)oc1NCc1cccnc1	100 (active)
COCCn1c(Cc2cccn2C)nnc1SCC(=O)Nc1nccs1	inactive
Cc1ccc(NC(=O)C(C)c2cccc(C(=O)c3ccccc3)c2)cc1 (centres undefined)	100 (active)
CC1=NN(c2ccccc2)C(=O)C1C(=O)c1ccc([N+](=O)[O-])cc1 (centres undefined)	inactive
Cc1ccc(-c2nn(-c3ccc(F)cc3)cc2C(=O)NCC(c2cccs2)N2CCOCC2)cc1 (centres undefined)	inactive
Nc1nnc2c(C(F)(F)F)nc3ccccc3n12	inactive
Cc1ccc(CN(N=Nc2nonc2N)c2nonc2N)c(C)c1	25 (active)
Cc1cccc(CSc2nc3c(c(=O)n2C)SCC3)c1	25 (active)
Cc1ccccc1-n1nnnc1SCCCC(=O)c1ccc(F)cc1	100 (active)
Cc1cc(C)c(S(=O)(=O)c2ccc(F)cc2C)c(=O)[nH]1	inactive
CCOC(=O)CSc1nccc(N(C)C)c1C#N	inactive
Fc1cc(F)c2nc(N3CCOCC3)sc2c1	inactive
CC(=O)Nc1ccc(S(=O)(=O)Nc2cc(C)cn(Cc3ccc(C)cc3)c2=O)cc1	inactive
CN(CC(O)COc1ccc(S(=O)(=O)N2CCOCC2)cc1Cl)C1CCCCC1 (centres undefined)	inactive
CC1CCN(S(=O)(=O)c2ccc3ncn(CC(=O)N(C)C4CCCCC4)c(=O)c3c2)CC1	inactive

SMILES	normalized B-score (activity score, 25-100; higher = stronger inhibition)
COc1ccc(OC)c(NC(=O)CN(C)CCOc2ccc(Br)cc2)c1	inactive
Cc1cccc(C)c1NC(=O)c1ccc(CN2CCc3ccccc3C2)cc1	inactive
CCOC(=O)NC(=O)/C(C#N)=C\c1ccccc1	inactive
CCCn1c(C(C)Nc2nc(-c3ccc(C)cc3)cs2)nc2cc(Cl)c(N3CCCCC3)cc21 (centres undefined)	inactive
CC(=O)c1cccc(OCc2cc(C(=O)NC(C)Cc3cccnc3)no2)c1 (centres undefined)	inactive
Cc1nc2ccccc2cc1OCc1ccc(F)cc1	25 (active)
CCCOc1cccc(C(=O)NCCCNC(=O)c2cccnc2)c1	inactive
Cc1csc(=NC(=O)c2ccccc2)n1CCO	inactive
O=C(NCCN1CCOCC1)c1ccc2c(c1)N(Cc1ccc(Cl)cc1)CCS2	inactive
CN(C)CCOc1ccc(Cl)cc1C(C)(C)C	inactive
O=C(CSCc1ccc(Cl)cc1)N1CCCCC1	inactive
NS(=O)(=O)c1ccc(CCNC(=O)c2ccc(Cl)cc2[N+](=O)[O-])cc1	inactive
Cn1cc(C(=O)c2ccc(Cl)cc2Cl)cc1C(=O)NN	inactive
CC1(C)O[C@@H]2CC3C4C[C@H](F)C5=CC(=O)C=CC5(C)C4C(O)CC3(C)[C@]2(C(=O)CO)O1 (some centres undefined)	inactive
O=C(NNS(=O)(=O)c1ccccc1C(F)(F)F)c1cc2ncc(C(F)(F)F)cc2s1	inactive
O=C(C1CCN(S(=O)(=O)c2ccc(Br)s2)CC1)N1CCN(c2ccccc2)CC1	inactive
Cc1ccc(CN(C)CC(=O)Nc2cccc([N+](=O)[O-])c2)o1	inactive
O=C(/C=C/c1ccc(F)cc1)Nc1cccc(S(=O)(=O)Nc2cccc(C(F)(F)F)c2)c1	inactive
Cc1ccc(N)cc1-n1c(C)ccc1C	100 (active)
O=C(CSc1nnnn1-c1ccc(O)cc1)c1ccc(F)cc1	inactive
O=C(NCCc1ccccc1)c1ccc2c(c1)N(Cc1ccccc1)CCS2	inactive
Cc1cccc(N(Cc2ccccc2)C(=O)c2cc(S(=O)(=O)N3CCOCC3)ccc2F)c1	inactive

SMILES	normalized B-score (activity score, 25-100; higher = stronger inhibition)
CCOC(=O)N1CCC(=NNC(N)=O)CC1	inactive
O=C(CSc1nc(=O)n2ccccc2n1)Nc1ccc2c(c1)OCCO2	inactive
O=C(CCCN1C(=O)/C(=C\c2ccccc2)SC1=S)Nc1ccccc1O	inactive
Cc1cccc(-c2c(NC(=O)c3ccco3)oc3ccc(Cl)cc3c2=O)c1	inactive
O=C(Nc1cccc(-c2cscn2)c1)C1CCN(Cc2ccsc2)CC1	inactive
O=C1CC(c2ccccc2)=NN1c1ccc([N+](=O)[O-])cc1	100 (active)
CC(=O)NCCc1ccc(S(=O)(=O)Nc2ccc(C)c(S(=O)(=O)N3CCOCC3)c2)cc1	inactive
Cc1cccc(-c2nc(CS(=O)CC(=O)NC(C)CCc3ccccc3)c(C)o2)c1 (centres undefined)	inactive
COc1cccc(NC(=O)CCc2nnc3ccc(N4CCC(C)CC4)nn23)c1	inactive
CN1C(=O)/C(=C\c2cc(Br)cs2)c2ccccc21	inactive
Cc1oc2c(F)c(F)c(F)c(F)c2c1S(=O)(=O)Nc1cccc(C(F)(F)F)c1	100 (active)
CC(Oc1ccc2ccccc2c1)C(=O)NNC(=S)NC(=O)c1ccco1 (centres undefined)	100 (active)
COC(=O)[C@@H]1C[C@@]2(O)[C@H](O)[C@H](O)[C@H](O)C[C@H]2N1Cc1ccc(C(C)(C)C)cc1	inactive
Cc1ccc(-c2csc(-c3cc(C)on3)n2)cc1	inactive
Cc1cc(N=Nc2ccc3ccccc3c2)ccc1O	inactive
Cc1cc(C(=O)NC2CCCc3c2cnn3-c2cccc(C)c2C)c(C)o1 (centres undefined)	inactive
Cc1ccc(-n2ncc3c(N4CCN(c5ccc(F)cc5)CC4)ncnc32)c(C)c1	100 (active)
COC(=O)c1ccc(NC(=O)c2ccccc2NS(=O)(=O)c2ccccc2)cc1	100 (active)
Cc1nn(-c2ccc([N+](=O)[O-])cc2)c(N)c1-c1ccccc1	inactive
O=C(N/N=C/c1cccc(OCc2ccccc2)c1)c1ccc(Br)o1	inactive

Source: PubChem BioAssay AID588511 (Johns Hopkins Ion Channel Center, 2011)
